Measurements: the supplement of paper PMC12636033
± gives the standard deviation of the averaged measurements. Over roughly 33,000 sequences, “E-score (rank enrichment, -0.5 to 0.5)” has its median near -0.0028; the highest 2% begin near 0.23. This is one part of a sample in which the highest values are shown more often than they occur.

Test system: 2Sb-muMax20 (muMax20 with two 1,3-bis(methyl)benzene Cys staples, A13C/A17C and Q88C/A92C, C-terminal Lys)
Test: PBM 8-mer E-score (E-score (rank enrichment, -0.5 to 0.5)); higher = stronger preferential binding
Procedure: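 Protein binding microarray (universal PBM chip covering all 10-mers in fixed probe flanks) with chemically synthesized human Max(13-93) bHLH-LZ analogs (not full-length Max) bearing noncanonical residues (hArg, Tha, Aib, Nle at 65) and aromatic Cys staples. Read-out per 8-mer (and its reverse complement): E-score (rank-based enrichment, -0.5 to 0.5) and Z-score of median probe intensity.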

Sequence	PBM 8-mer E-score
ATCACCCA	0.0137 ± 0.037
TACGTACA	0.198 ± 0.0031
AAGGCCCG	-0.159 ± 0.055
AACGTGTC	-0.0169 ± 0.047
CCCATTAA	0.13 ± 0.0083
CCTCCCCA	0.346 ± 0.046
AATAACTA	0.151 ± 0.013
CTTCTTGC	-0.076 ± 0.029
CTATGATA	0.0532 ± 0.035
ACGTGGCC	-0.0906 ± 0.018
ACACAGAG	-0.0541 ± 0.0044
GCTGTATA	0.218 ± 0.05
ACGTGAAC	0.0297 ± 0.012
GGGAAGGA	0.0711 ± 0.073
AATAATGC	0.213 ± 0.083
CCCACGCC	-0.189 ± 0.095
AGCGCCCC	-0.0138 ± 0.11
AATTAAAC	0.19 ± 0.065
TGATTGCA	0.2879 ± 0.0004
AGCATTAA	0.245 ± 0.037
CATTCTTC	0.0315 ± 0.021
ATGCATTC	0.248 ± 0.054

Sequence	PBM 8-mer E-score
GCCCTTGA	-0.0328 ± 0.041
AGTGTGCA	0.127 ± 0.052
CAGTATGA	0.103 ± 0.036
ACCTATAC	0.0485 ± 0.061
GAGCAACC	-0.0186 ± 0.037
ACATCATC	0.0415 ± 0.031
GTCATTAA	0.269 ± 0.035
TCCCACCA	-0.0255 ± 0.1
AATGTACG	0.115 ± 0.053
CTTCATAC	0.0955 ± 0.029
ATCAGCCG	-0.223 ± 0.0056
ATGCATAC	0.253 ± 0.0083
TACGTGCA	0.1615 ± 0.00067
ATAATTAA	0.141 ± 0.023
TTATTAAA	0.0933 ± 0.013
CAAAAACA	0.00439 ± 0.066
AAACCGTG	-0.0746 ± 0.026
GCCTAACA	0.0954 ± 0.1
CGACGCAG	-0.238 ± 0.017
CATGTCGA	-0.00545 ± 0.041
GGGGCTAA	0.0894 ± 0.033
ATGCCGGG	-0.256 ± 0.0027

Sequence	PBM 8-mer E-score
CTATCCTC	-0.015 ± 0.015
AACAAGTA	-0.0361 ± 0.0029
TGAGACAA	0.109 ± 0.058
AATAGCTC	0.0405 ± 0.046
TATAGGAA	0.255 ± 0.038
GTGCAATA	0.118 ± 0.07
ATAAGTAC	0.236 ± 0.016
GCACGTGC	0.4793 ± 0.0038
CGTTAACA	0.0451 ± 0.018
ACCCATAG	0.0412 ± 0.039
CTTACGCC	0.0349 ± 0.067
AATGATAA	0.0436 ± 0.05
GCCCCCCC	-0.18 ± 0.13
CTCTTTGA	-0.0279 ± 0.036
GATTACCC	0.093 ± 0.041
GAATAAAA	0.0229 ± 0.074
AACCCCTA	0.176 ± 0.0048
CGCCACAC	-0.107 ± 0.0099
TATGCAAA	0.0419 ± 0.0014
AACACTAG	0.193 ± 0.0046
AAATACAT	0.241 ± 0.058
CGTCTCCA	-0.0564 ± 0.02

Sequence	PBM 8-mer E-score
CCGATCGC	0.0847 ± 0.035
CCCACCCA	0.387 ± 0.029
GCTCCGTA	-0.181 ± 0.026
CATTGGGG	0.255 ± 0.038
ACAGCAAT	0.0979 ± 0.018
AGGCGGGG	0.259 ± 0.092
CGGATAAA	0.0371 ± 0.069
CGAATCAA	0.2677 ± 0.00054
AATTTAAA	0.0161 ± 0.022
AATGGACA	0.0255 ± 0.059
AACCCCAA	0.331 ± 0.019
AACATCGA	0.0919 ± 0.039
GGCCCGAC	-0.223 ± 0.016
ACTATATC	0.271 ± 0.019
AGCGTGCC	-0.0325 ± 0.041
CAGGCAGC	-0.163 ± 0.015
AAAGCAAC	0.0449 ± 0.04
AATAGGGC	-0.00932 ± 0.054
ATACGCAA	0.303 ± 0.0063
ACACATGG	0.145 ± 0.08
GTGGGATA	0.274 ± 0.071
